Assay results as given in ChEMBL document CHEMBL1961873, “Compounds: GSK PKIS; Assays: Nanosyn kinase panel” (2012).

Tests used:
[1] = target: Serine/threonine-protein kinase MRCK alpha (Homo sapiens) (UniProt Q5VT25); details: at 0.1 µM
[2] = target: Serine/threonine-protein kinase MRCK alpha (Homo sapiens) (UniProt Q5VT25); details: at 1 µM
[3] = target: Serine/threonine-protein kinase MRCK beta (Homo sapiens) (UniProt Q9Y5S2); details: at 0.1 µM
[4] = target: Serine/threonine-protein kinase MRCK beta (Homo sapiens) (UniProt Q9Y5S2); details: at 1 µM
[5] = target: Ribosomal protein S6 kinase alpha-5 (Homo sapiens) (UniProt O75582); details: at 0.1 µM
Ribosomal protein S6 kinase alpha-5 (Homo sapiens), sequence (O75582 whole entry, looked up): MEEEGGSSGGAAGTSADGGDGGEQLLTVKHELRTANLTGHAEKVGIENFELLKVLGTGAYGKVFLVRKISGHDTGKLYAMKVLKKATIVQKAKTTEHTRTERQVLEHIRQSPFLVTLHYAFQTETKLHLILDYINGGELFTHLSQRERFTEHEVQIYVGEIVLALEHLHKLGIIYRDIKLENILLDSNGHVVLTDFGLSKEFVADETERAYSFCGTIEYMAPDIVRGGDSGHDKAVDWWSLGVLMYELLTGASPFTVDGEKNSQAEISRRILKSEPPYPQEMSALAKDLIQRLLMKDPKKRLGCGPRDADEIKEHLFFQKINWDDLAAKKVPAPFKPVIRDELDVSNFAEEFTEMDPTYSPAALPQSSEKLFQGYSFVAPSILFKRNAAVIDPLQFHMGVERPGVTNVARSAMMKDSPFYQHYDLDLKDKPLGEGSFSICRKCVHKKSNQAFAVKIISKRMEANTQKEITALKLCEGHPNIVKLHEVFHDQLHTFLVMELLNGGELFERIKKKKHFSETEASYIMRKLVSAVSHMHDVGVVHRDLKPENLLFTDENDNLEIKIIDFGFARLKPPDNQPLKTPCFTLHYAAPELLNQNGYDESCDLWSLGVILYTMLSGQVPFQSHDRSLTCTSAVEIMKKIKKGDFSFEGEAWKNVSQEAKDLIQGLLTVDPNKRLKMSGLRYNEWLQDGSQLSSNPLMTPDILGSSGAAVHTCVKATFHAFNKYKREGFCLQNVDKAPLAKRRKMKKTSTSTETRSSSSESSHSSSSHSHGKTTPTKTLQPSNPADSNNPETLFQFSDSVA

[6] = target: Ribosomal protein S6 kinase alpha-5 (Homo sapiens) (UniProt O75582); details: at 1 µM
[7] = target: Ribosomal protein S6 kinase alpha-4 (Homo sapiens) (UniProt O75676); details: at 0.1 µM
Ribosomal protein S6 kinase alpha-4 (Homo sapiens), sequence (O75676 whole entry, looked up): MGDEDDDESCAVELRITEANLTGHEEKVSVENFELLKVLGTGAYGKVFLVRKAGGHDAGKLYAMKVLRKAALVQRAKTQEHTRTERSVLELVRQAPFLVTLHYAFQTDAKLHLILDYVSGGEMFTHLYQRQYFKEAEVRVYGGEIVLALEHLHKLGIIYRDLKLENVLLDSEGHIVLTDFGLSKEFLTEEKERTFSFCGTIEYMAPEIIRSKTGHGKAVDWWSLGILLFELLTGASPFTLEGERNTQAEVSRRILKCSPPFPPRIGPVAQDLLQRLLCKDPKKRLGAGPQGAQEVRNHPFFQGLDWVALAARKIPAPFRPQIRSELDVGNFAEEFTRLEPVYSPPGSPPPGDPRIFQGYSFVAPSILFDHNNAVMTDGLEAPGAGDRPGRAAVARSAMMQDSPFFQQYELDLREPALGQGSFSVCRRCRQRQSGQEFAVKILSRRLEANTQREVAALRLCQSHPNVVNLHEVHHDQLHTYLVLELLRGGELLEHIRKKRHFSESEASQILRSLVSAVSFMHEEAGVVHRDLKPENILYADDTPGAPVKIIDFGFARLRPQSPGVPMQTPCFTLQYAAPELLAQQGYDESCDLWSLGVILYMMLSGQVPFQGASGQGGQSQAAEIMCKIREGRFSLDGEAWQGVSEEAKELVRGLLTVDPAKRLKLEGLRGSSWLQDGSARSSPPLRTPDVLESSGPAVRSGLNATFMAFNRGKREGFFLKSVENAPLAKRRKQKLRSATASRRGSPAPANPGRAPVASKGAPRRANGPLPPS

[8] = target: Ribosomal protein S6 kinase alpha-4 (Homo sapiens) (UniProt O75676); details: at 1 µM
[9] = target: Ribosomal protein S6 kinase beta-1 (Homo sapiens) (UniProt P23443); details: at 0.1 µM
[10] = target: Ribosomal protein S6 kinase beta-1 (Homo sapiens) (UniProt P23443); details: at 1 µM
[11] = target: T1, 3-phosphoinositide-dependent protein kinase 1 (Homo sapiens) (UniProt O15530); details: at 0.1 µM;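 note: values are mean inhibition of PDK1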
T1 sequence (whole entry): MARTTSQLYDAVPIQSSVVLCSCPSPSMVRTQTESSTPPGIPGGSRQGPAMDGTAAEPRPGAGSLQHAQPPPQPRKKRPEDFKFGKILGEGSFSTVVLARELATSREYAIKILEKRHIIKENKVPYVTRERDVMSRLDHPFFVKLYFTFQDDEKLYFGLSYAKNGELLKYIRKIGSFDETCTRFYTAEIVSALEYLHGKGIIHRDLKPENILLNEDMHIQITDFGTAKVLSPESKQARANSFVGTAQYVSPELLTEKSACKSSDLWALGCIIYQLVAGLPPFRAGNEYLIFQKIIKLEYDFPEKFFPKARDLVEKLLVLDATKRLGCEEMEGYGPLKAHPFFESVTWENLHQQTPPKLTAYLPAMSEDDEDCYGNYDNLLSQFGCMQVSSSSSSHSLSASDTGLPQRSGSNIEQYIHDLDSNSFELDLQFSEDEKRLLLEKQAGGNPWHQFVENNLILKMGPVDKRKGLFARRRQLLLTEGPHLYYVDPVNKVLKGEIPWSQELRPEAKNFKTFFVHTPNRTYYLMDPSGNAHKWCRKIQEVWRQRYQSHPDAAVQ

[12] = target: cAMP-dependent protein kinase catalytic subunit alpha (Homo sapiens) (UniProt P17612); details: at 0.1 µM
[13] = target: cAMP-dependent protein kinase catalytic subunit alpha (Homo sapiens) (UniProt P17612); details: at 1 µM
[14] = target: Protein kinase C alpha type (Homo sapiens) (UniProt P17252); details: at 0.1 µM
[15] = target: Protein kinase C alpha type (Homo sapiens) (UniProt P17252); details: at 1 µM
[16] = target: Protein kinase C beta type (Homo sapiens) (UniProt P05771); details: at 0.1 µM
[17] = target: Protein kinase C beta type (Homo sapiens) (UniProt P05771); details: at 1 µM
[18] = target: Protein kinase C eta type (Homo sapiens) (UniProt P24723); details: at 0.1 µM
Protein kinase C eta type (Homo sapiens), sequence (P24723 whole entry): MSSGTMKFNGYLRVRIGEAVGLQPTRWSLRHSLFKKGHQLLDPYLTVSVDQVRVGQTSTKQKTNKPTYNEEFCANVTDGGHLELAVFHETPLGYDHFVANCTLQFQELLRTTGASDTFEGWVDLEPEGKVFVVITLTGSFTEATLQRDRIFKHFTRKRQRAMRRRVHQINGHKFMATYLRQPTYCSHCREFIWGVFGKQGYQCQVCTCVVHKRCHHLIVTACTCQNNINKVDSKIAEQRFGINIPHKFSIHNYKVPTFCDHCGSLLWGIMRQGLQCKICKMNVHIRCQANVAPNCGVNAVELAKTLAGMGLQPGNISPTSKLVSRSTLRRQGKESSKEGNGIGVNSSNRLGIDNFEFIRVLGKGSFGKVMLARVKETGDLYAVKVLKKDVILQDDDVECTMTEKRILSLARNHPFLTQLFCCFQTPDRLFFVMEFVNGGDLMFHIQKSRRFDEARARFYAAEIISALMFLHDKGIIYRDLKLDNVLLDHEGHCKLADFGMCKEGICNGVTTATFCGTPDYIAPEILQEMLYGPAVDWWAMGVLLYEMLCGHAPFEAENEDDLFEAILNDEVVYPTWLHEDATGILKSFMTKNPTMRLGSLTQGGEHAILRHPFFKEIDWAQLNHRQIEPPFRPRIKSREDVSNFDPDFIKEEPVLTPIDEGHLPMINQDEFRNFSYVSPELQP

[19] = target: Protein kinase C eta type (Homo sapiens) (UniProt P24723); details: at 1 µM
[20] = target: Protein kinase C gamma type (Homo sapiens) (UniProt P05129); details: at 0.1 µM;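 note: values are mean percent inhibition of PKC gamma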

Serine/threonine-protein kinase MRCK alpha (Homo sapiens), sequence (Q5VT25 whole entry): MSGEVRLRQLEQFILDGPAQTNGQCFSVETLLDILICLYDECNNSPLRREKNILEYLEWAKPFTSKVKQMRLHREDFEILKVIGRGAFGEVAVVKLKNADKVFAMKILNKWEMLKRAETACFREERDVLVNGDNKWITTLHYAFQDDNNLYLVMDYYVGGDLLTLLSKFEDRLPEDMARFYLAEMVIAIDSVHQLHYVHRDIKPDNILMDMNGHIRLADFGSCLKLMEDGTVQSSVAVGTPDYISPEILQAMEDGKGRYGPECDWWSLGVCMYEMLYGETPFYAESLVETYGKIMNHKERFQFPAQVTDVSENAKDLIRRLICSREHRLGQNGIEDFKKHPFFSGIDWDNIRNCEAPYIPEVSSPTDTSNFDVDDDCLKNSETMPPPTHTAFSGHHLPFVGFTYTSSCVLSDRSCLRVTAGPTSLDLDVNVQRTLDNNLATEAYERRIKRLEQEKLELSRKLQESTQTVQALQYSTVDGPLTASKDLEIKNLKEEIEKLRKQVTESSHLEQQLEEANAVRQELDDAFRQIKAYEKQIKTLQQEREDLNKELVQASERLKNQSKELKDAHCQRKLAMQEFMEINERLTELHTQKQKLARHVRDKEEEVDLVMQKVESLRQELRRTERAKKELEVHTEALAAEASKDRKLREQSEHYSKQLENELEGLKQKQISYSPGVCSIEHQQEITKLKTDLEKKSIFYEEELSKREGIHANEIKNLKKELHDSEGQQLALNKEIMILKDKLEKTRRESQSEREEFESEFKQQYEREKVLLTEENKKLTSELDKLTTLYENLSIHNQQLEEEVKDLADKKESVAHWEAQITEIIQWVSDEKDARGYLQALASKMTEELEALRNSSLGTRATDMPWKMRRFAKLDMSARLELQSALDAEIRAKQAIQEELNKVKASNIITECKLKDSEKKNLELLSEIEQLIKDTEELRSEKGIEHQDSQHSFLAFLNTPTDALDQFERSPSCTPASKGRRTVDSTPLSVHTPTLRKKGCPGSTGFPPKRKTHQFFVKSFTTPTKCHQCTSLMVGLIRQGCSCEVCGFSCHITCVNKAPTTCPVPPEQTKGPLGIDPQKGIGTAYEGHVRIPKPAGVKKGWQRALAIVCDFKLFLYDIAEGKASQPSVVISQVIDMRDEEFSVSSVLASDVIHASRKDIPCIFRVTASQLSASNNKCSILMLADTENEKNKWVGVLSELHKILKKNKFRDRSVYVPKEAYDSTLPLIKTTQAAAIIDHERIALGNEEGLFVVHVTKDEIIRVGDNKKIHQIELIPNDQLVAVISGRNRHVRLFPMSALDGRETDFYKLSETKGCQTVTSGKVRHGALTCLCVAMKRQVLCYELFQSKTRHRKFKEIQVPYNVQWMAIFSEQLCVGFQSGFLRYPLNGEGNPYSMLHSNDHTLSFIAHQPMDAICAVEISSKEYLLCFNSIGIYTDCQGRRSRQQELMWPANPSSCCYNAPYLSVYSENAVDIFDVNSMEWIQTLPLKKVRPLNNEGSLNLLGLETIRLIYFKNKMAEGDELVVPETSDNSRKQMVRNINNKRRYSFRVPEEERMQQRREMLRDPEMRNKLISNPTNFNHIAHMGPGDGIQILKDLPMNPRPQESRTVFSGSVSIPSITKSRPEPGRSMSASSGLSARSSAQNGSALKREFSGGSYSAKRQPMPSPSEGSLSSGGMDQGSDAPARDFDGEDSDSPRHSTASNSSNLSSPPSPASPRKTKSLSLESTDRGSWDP

SMILES	inhibition [1] [%]	inhibition [2] [%]	inhibition [3] [%]	inhibition [4] [%]	inhibition [5] [%]	inhibition [6] [%]	inhibition [7] [%]	inhibition [8] [%]	inhibition [9] [%]	inhibition [10] [%]	inhibition [11] [%]	inhibition [12] [%]	inhibition [13] [%]	inhibition [14] [%]	inhibition [15] [%]	inhibition [16] [%]	inhibition [17] [%]	inhibition [18] [%]	inhibition [19] [%]	inhibition [20] [%]
Cn1c(-c2nonc2N)nc2cnccc21	1.33	10.3	3.02	14.4	32.7	72.4	7.86	39.6	19.8	66.6	4.21	2.05	6.79	0.48	2.7	7.33	36.2	6.3	29.4	1.7
CC1=C(C(=O)Nc2ccc3[nH]ncc3c2)C(c2ccc(F)cc2)N=C(c2ccc(C(F)(F)F)nc2)N1 (stereo not given)	-0.15	0.82	-0.07	4.54	3.51	19.2	2.12	14.9	1.03	7.4	2.62	3.58	20.9	1.25	2.09	0.07	-0.53	2.89	2.1	0.54
CCS(=O)(=O)c1ccc(OC)c(Nc2ncc(-c3cccc(F)c3)o2)c1	4.37	2.99	0.15	0.78	5.29	7.75	4.36	5.01	2.77	5.19	4.01	2.45	6.7	1.28	3.32	-1.13	2.28	3.12	3.91	5.17
COc1ccc(Nc2ncc(-c3ccccc3)o2)cc1OC	0.45	2.02	0.74	1.74	0.37	1.73	1.03	4.59	1.51	2.28	2.22	0.2	1.87	1.08	4.51	-0.02	3.24	0.42	-1.25	0.58
Fc1ccc(Nc2nccc(-c3c(-c4ccc(C(F)(F)F)cc4)nn4ncccc34)n2)cc1F	-0.28	-1.12	-0.35	1.04	2.66	2.7	-0.61	2	1.31	0.33	3.96	1.44	1.2	1.5	2.09	-0.08	-1.29	0.94	1.72	1.67
COc1ccccc1-c1cc(/C=C2\C(=O)Nc3ncc(Br)cc32)cc(Br)c1O	-0.66	-2.56	-0.06	-0.72	3.42	1.75	1.76	6.3	2.51	2.75	2.09	1.83	1.05	0.82	1.73	-0.31	0.26	2.06	1.62	-0.61
NS(=O)(=O)c1ccc(N/N=C2\C(=O)Nc3ccc(C(=O)NCc4ccncc4)cc32)cc1	0.07	3.72	-0.38	2.29	5.11	9.08	3.9	14.5	1.29	6.6	10.9	5.56	8.91	0.49	2.27	-0.39	5.08	6.25	4.31	1.42
COC(=O)Nc1nc2ccc(Oc3ccc(NC(=O)Nc4cc(C(F)(F)F)ccc4F)cc3)cc2s1	-0.38	-1.54	0.73	1.68	0.52	0.93	1.67	2.86	6.33	23.2	0.63	1.2	0.64	-0.14	9.89	1.64	2.17	2.29	1.44	-2.55
NC(=O)c1ccc2c(-c3ccnc(NCCCO)n3)c(-c3ccc(F)cc3)nn2c1	0.04	2.55	0.29	2.28	11.4	8.01	1.44	2.05	1.72	1.46	2.05	2.22	2.01	1.39	11	2.42	17.5	2.29	4.92	3.3
